Measurements taken from PMC6925144, “A prospective compound screening contest identified broader inhibitors for Sirtuin 1” (Scientific Reports, 2019).

These compounds were tested against NAD-dependent deacetylase Sirtuin 1 (human, UniProt Q96EB6) (assay: primary screen, percent inhibition; higher = more effect of the substance). Settings: 10 µM.
Chain of NAD-dependent deacetylase Sirtuin 1 (Q96EB6 2-747 limits assumed): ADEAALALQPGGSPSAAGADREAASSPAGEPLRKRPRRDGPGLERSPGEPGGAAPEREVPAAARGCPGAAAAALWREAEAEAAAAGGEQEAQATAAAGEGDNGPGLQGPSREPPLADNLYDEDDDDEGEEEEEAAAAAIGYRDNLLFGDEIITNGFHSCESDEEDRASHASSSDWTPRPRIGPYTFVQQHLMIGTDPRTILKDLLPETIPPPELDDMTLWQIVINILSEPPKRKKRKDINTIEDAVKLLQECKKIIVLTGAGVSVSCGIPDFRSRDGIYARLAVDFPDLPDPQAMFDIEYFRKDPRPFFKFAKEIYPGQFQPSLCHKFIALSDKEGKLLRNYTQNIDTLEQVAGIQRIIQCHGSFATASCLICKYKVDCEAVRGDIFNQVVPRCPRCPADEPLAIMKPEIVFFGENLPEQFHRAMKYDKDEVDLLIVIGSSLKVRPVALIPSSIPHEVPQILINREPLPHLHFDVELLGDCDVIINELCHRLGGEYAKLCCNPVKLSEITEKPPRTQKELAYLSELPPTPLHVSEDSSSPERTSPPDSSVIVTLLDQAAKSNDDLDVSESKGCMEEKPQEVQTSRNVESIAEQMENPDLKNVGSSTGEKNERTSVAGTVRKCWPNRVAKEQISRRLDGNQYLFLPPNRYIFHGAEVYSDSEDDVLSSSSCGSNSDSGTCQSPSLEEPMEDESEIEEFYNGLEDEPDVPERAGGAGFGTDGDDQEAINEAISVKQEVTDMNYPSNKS
Design: mean of n = 4
Description: Note that the inhibitory assay was conducted with NAD+.
In the case of `O=C(CCc1c[nH]c2ccccc12)Nc1nnc(-c2ccccc2)o1`, the “TSA(without NAD+) / Inhibitory assay (Promega kit) / Mean (%)” value (from here on “TSA(without NAD+) / Inhibitory assay … (%)”) is reported as 10.8%. For `O=C1NC(=O)c2ccccc2/C1=C\NNC(=O)C12CC3CC(CC(C3)C1)C2`, the “TSA(with NAD+) / Inhibitory assay (Promega kit) / Mean (%)” value (“TSA(with NAD+) / Inhibitory assay … (%)” for short) was 27.6%. For `Cc1ccc(C(=O)Nc2ccc(NC(=O)NCC3CCCO3)cc2)cn1` (centres unmarked), the “TSA(without NAD+) / Inhibitory assay … (%)” value was -1.1%. In the case of `Cc1sc2nc(-c3cccs3)nc(N3CCC(C(N)=O)CC3)c2c1C`, the “TSA(without NAD+) / Inhibitory assay … (%)” value is reported as -0.574%. For `COc1ccc(N(C)S(=O)(=O)c2cccc(C(=O)Nc3ccc(Br)c(C(F)(F)F)c3)c2)cc1`, the “TSA(without NAD+) / Inhibitory assay … (%)” value was 5.07%. For `NC(=O)C1CCN(c2nc(-c3cccs3)nc3sc4c(c23)CCCC4)CC1`, the “TSA(without NAD+) / Inhibitory assay … (%)” value was 0.0174%. In the case of `O=C1NC(=S)NC(=O)C1=Cc1cn(-c2ccccc2)nc1-c1cc2ccccc2o1`, the “TSA(with NAD+) / Inhibitory assay … (%)” value is reported as 57.2%. `Oc1cccc2c1Cc1c-2nc2ccc(Cl)cc2c1-c1ccccc1Cl` was tested, and the “TSA(with NAD+) / Inhibitory assay … (%)” value was 24.3%.
